ERG Ets-DNA blk – ERG Ets/DNA interaction inhibition. P11308. fluorescence polarization, His-ERG Ets domain / labelled DNA. AID 624246. actives 0.028% (n = 370,000). Potency, µM (top dose mostly 76.9 µM), for the others: at the top dose FP activity, negative = inhibition, actives largely listed as inhibitors; active = well fitted inhibition curve with a large enough effect in the polarisation, with a control signal flat; inconclusive = small, poorly fitted or top-dose-only effect, or effect the other way, or a change in a side signal; inactive = no such curve, though single readings can be large or run the other way; the % refers to the polarisation;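 note: polarization taken with two DNA probes labelled with fluorescein and Texas red; potency is the fitted concentration of half-maximal effect; % of control where 0% means no effect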
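His-tagged ERG Ets domain (1 uM in the protein solution; 300mM KCl, 50mM Tris-HCl, 1mM EDTA, 1mM DTT, pH 7.5) received compound, then a probe mix of 5 nM fluorescein-DNA and 100nM Texas-615-DNA. Fluorescence polarization was read for both dyes.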
LDHA inh – blocks human lactate dehydrogenase A. P00338. purified LDHA, NADH/diaphorase-resazurin fluorescence; active compounds read low. activity change, % (values are at about 110 or 230 µM). actives 0.15% (n = 480,000). AID 1347041; in the data active = activity change below about -30%; inconclusive = mostly about -25% to -30%;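 note: plate controls were DMSO wells for no effect and wells without enzyme for full effect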
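Human LDH5 (2 nM) was incubated with 0.06 mM NADH and 0.2 mM pyruvate for 5 min at room temperature in Tris pH 7.4. Remaining NADH was coupled through diaphorase/resazurin, and resorufin fluorescence was read at 0 and 20 min.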
Nrf2 inh – Nrf2 pathway inhibition; A549 ARE-Fluc reporter, luciferase luminescence, 18-24 h; actives 2.1% (n = 360,000); Potency, µM (series often up to 46 µM), for inactives: top-dose activity change, negative = inhibition, actives largely listed as inhibitors; AID 504444; note: potency is the fitted concentration of half-maximal effect; % is set by controls: 0 for no effect and ±100 for the full control effect; nearly all actives have a fitted effect of over 60% in size
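Reporter: ARE-Fluc in A549. Exposure: 18-24 h, 37 °C, 5% CO2, 5% FBS OPTI-MEM. Readouts: fluorescent cytotoxicity (CellTiter-Fluor), then luminescent Nrf2 signal after BugLite.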
12-LOX inh – inhibitors of human 12S-lipoxygenase ALOX12. actives 1.1% (n = 580,000). P18054. purified 12hLO, xylenol orange hydroperoxide absorbance. AID 1671190. Potency, µM (doses to about 108 µM), for inactives: at the top dose activity change, negative = inhibition, actives largely listed as inhibitors; note: potency is the fitted concentration of half-maximal effect; % is set by controls: 0 for no effect and ±100 for the full control effect
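Hydroperoxide product was detected by ferrous iron/xylenol orange as the 573 to 405 nm absorbance ratio. Arachidonic acid at 40 uM (final) was turned over for 30 min at room temperature by 150 nM human 12hLO, pH 7.0 Hepes buffer, after 15 min compound preincubation.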
Nrf2 ARE act – Nrf2 pathway activation; AREc32 ARE-luciferase reporter (MCF7-derived line), luminescence, 24 h; Potency, µM (highest dose often 46.1 µM), for the others: top-dose activation, hits mostly activators; actives 0.31% (n = 410,000); AID 624171; note: potency is the fitted concentration of half-maximal effect; % of control where 0% means no effect; nearly all actives have a fitted effect of over 65% in size
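ARE-driven firefly luciferase activity in AREc32 cells measured after a 24 hr compound exposure at 37 deg C, using Steady-Glo reagent and a 30 min room-temperature hold.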
A549 viability – kills or reduces viability of A549 cells in Nrf2 counter-screen; actives 0.16% (n = 390,000); A549 ARE-Fluc cells, CellTiter-Fluor viability, 18-24 h; AID 504648; Potency, µM (highest dose often 46 µM), without a hit: at the top dose activity change, negative = cytotoxicity, hits mostly inhibitors; note: potency is the fitted concentration of half-maximal effect; % is set by controls: 0 for no effect and ±100 for the full control effect
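Cytotoxicity counterscreen: CellTiter-Fluor fluorescence was measured in A549 ARE_Fluc cells after 18-24 h of compound exposure in a concentration series. The subsequent BugLite luminescent read reports ARE-luciferase activity.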
Starred values were filed as active, the others as inactive; ? = inconclusive; . = not tested or not shown; [ ] = dose if it differs, or a comment. This is a sample that favours compounds with a hit; in the whole collection about 2.7% have one here. Unless noted, calls come from the whole dose curve; as a rule, active = well fitted curve in the direction sought with a large enough effect; inconclusive = small, poorly fitted or top-dose-only effect, or another doubt; inactive = no such curve, though single readings can be large; an effect the other way counts as inactive or inconclusive.

SMILES | ERG Ets-DNA blk | LDHA inh | Nrf2 inh | 12-LOX inh | Nrf2 ARE act | A549 viability
O=C(Nc1cccc(S(=O)(=O)N2CCCCCC2)c1)c1ccc(Cl)nc1 | -4.8% | -2.1 | 20.6µM* | -19.1% | 3.0% | ?
N#Cc1ccccc1NC(=O)CSC1=Nc2ccccc2C2CC=NN12 (stereo not drawn) | 9.3% | -3.8 | -18.7% | 39.7% | 4.9% | 1.2%
O=C(Nc1ccc(S(=O)(=O)N2CCCC2)cc1)c1ccc(Cl)nc1 | -1.2% | -1.7 | ? | -1.2% | 0.8% | 1.2%
Cn1ncc2c(-c3ccc(Cl)cc3Cl)cc(C(=O)N3CCN(c4ncccn4)CC3)nc21 | . | . | . | 0.9%[6.33 µM] | . | .
Cc1csc(NC(=O)CCc2ncc(-c3ccc(F)cc3)o2)n1 | . | 24.9 | . | ? | . | .
O=C1c2ccccc2C(=O)c2[nH]c(=O)[nH]c21 | 6.0% | 29.0 | 20.6µM* | -20.4% | -1.9% | 14.6µM*
COc1cc(/C=N/N(C)c2ccccc2)cc(Cl)c1O | -4.0% | 6.9 | ? | 15.8µM* | 9.6% | -3.8%
COc1ccc(NS(=O)(=O)c2ccc(-c3coc(C)n3)cc2)cc1 | 11.3% | -0.7 | 16.4µM* | -18.6% | 1.9% | 1.6%
COc1ccc(C(=O)NNC(=O)C(=O)Nc2ccc(C)c(Cl)c2)cc1 | 3.9% | -5.0 | 5.8µM* | 4.6% | 0.2% | ?
CC(=O)NC1(C)CCN(Cc2ccccc2-c2ccc3c(ccn3C)c2)C1 (stereo not drawn) | . | . | . | 28.2µM* | . | .
CCOCCn1ccc2c(OCC(=O)Nc3cc(C)cc(C)c3)cccc2c1=O | 0.3% | 1.5 | . | -20.5% | -0.2% | -2.8%
Fc1ccc(Sc2ccncc2)cc1 | . | 3.8 | . | 11.5% | . | .
CCOC(=O)c1cnc(Nc2ccccc2F)c2ccccc12 | . | 1.4 | . | 18.4% | . | .
C[N+]1(CCCCCCCCCCCCCO)CCCC1 | . | -3.0 | . | 28.2µM* | . | .
Cc1cccc(N/N=C/c2ccc(F)c(F)c2)c1 | . | -0.1 | . | 5.62µM* | . | .
CCOc1cc(/C=C/C(=O)c2ccc3c(c2)OCCO3)ccc1OCC(=O)N(C)C | -0.3% | -4.0 | -16.7% | -5.2% | 11.2µM* | 1.9%
O=C(Nc1ccc2c3c(cccc13)CC2)C1CC1(Cl)Cl (stereo not drawn) | . | 18.0 | . | ? | . | .
O=C(c1cc2nc(-c3ccccc3)cc(-c3ccccc3)n2n1)N1CCN(C(=O)c2ccco2)CC1 | 3.7% | -4.0 | 23.1µM* | 0.0% | 1.5% | -2.4%
Cc1ccc(/C=C(/C#N)c2nc3ccccc3[nH]2)c(C)c1 | . | 1.6 | . | ? | . | .
O=S(=O)(c1cccs1)N1CCN(CCOc2ccc(Cl)cc2)CC1 | 4.8% | -1.7 | 14.6µM* | 190.6% | -0.8% | -23.5%
CCCNC(=O)CN1CCN(c2ncc(NC(=O)c3ccc(Cl)cc3)cc2C(=O)O)CC1 | -12.4% | 14.6 | . | 3.3% | 0.5% | -6.8%
CC(=O)Nc1ccc(-c2cn3cc(C)ccc3n2)cc1 | 2.4% | -2.8 | -9.3% | -1.4% | -0.6% | -1.9%
COc1cc(C)cc2oc(=O)c(CC(=O)NC3CCCCCC3)c(C)c12 | . | 4.5 | . | ? | . | .
O=S(=O)(Nc1cccc2cccnc12)c1ccc(Br)cc1 | . | . | 8.2µM* | . | . | ?
Cc1ccc(C)c(-n2[nH]c3c4c(ccc3c2=O)C(=O)c2ccccc2C4=O)c1 | -2.3% | 9.2 | 23.1µM* | 9.3% | 0.4% | ?
Cc1ccc(C(=O)N2c3ccccc3N(Cc3ccccc3)C(=O)C2(C)C)cc1 | . | 0.6 | 11.6µM* | 9.3% | 0.6% | -13.4%
C=CCOC(=O)c1[nH]c2c(c1C)C(=O)CC(c1cc(OC)c(OC)c(OC)c1)C2 (stereo not drawn) | -1.1% | -1.2 | 10.3µM* | . | 2.7% | -30.0%

High-throughput results as filed in PubChem.
